# Bioassay records deposited in PubChem by several laboratories.
# ERb SRC1 inh: inhibitors of ERβ-SRC1 coactivator interaction, primary screen, biochemical, TR-FRET, ERβ LBD, SRC-1 peptide. AID 633, 2007. TR-FRET ER-beta LBD / SRC1-Cy5 peptide binding; receptor agonist-loaded with 1 µM estradiol. 86,000 compounds, 1.3% hits. inhibition, % at 25.6 µM;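 active = compounds whose percent inhibition of the receptor-coactivator binding signal exceeds about 50% in the single-dose screen, limit read from the data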;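 note: 0% = receptor plus peptide wells without compound and 100% = peptide-only wells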
# ERa SRC1 pot: enhancers of ERα–SRC-1 coactivator binding, primary screen, biochemical, TR-FRET, ERα LBD, low estradiol; Estrogen receptor (Homo sapiens), P03372; TR-FRET ERalpha-LBD/SRC-Cy5 coactivator binding, 2 h; 100 = basal binding, no effect; coactivator binding (% of control), % at 25.6 µM; 86,000 compounds, 1.3% hits; AID 639, 2007; in the data active = activity above about 200%;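 note: binding measured in presence of low estradiol as agonist stimulus; 0% = peptide alone without receptor and 100% = receptor with peptide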
# EphB4 ephrin blk: EphB4-ephrin-B2 interaction antagonists, primary screen, biochemical, TNYL-RAW peptide probe, fluorescence polarization; Ephrin type-B receptor 4 (Homo sapiens), P54760; EphB4 LBD / TNYL-RAW-Alexa532 peptide; inhibition, % at 7 µM; 97,000 compounds, 0.15% hits;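 active = inhibition above the screen-wide mean inhibition plus 3 SD, cut at about 15% in these data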;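 note: 0% = DMSO wells and 100% = excess unlabeled TNYL-RAW peptide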
# ERa SRC1 inh: ERα–SRC-1 coactivator interaction inhibitors, primary screen, biochemical, TR-FRET, ERα LBD, estradiol-bound; TR-FRET ER-alpha LBD / SRC-1 peptide; inhibition, % at 25.6 µM; 86,000 compounds, 1.7% hits; in the data active = inhibition above about 50%;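 note: 0% = receptor plus peptide control and 100% = peptide only without receptor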
# The depositor's hits bear a star; / = no result shown; [ ] = remark or other dose. In the library only some 2.8% were active in any assay of this set; here they are far more common.
SMILES,ERb SRC1 inh,ERa SRC1 pot,EphB4 ephrin blk,ERa SRC1 inh
CC(C)CC(=O)Nc1cccc(C(=O)Nc2ccccc2C(=O)O)c1,-10,113,-7,-4
CN1CC2(C)CN(C(c3ccccc3)c3ccccc3)CC(C)(C1)C2O (stereo not given),57*,84,/,44
CCOC(=O)c1cc2sc(C)cc2n1CC(=O)N(CC)CC,-23,97,9,-8
Cc1ccc(-c2nn3c(-c4ccco4)nnc3c3ccccc23)cc1S(=O)(=O)NCC1CCCO1 (stereo not given),30,218*,5,55*[fluorescence artefact?]
COc1cc(C(=O)Nc2ccc(Br)cc2C(=O)c2cc(OC)c(OC)c(OC)c2)cc(OC)c1OC,/,/,0,/
CCCNC(=O)c1ccccc1NC(=O)c1ccc(CSc2ccccc2)cc1,/,/,4,/
C=CCOC(=O)C1=C(C)NC(SCC(=O)Nc2ccc(C)c(Cl)c2)=C(C#N)C1c1ccco1 (stereo not given),-10,107,-10,94*[fluorescence artefact?]
CCOC(=O)N1CCC(NC(=O)C(NC(=O)C2CCC(C)CC2)C(C)CC)CC1 (stereo not given),-4,120,0,3
COc1ccccc1/C=c1\sc2nc(-c3ccncc3)nn2c1=O,13,101,/,9
COc1ccc(C2(NC(C)=O)CCN(C(=O)c3cccs3)CC2)cc1,-25,102,0,-23
N#Cc1c(NC(=O)CSc2nnc(-c3ccncc3)n2CC2CCCO2)sc2c1CCCC2 (stereo not given),-5,115,-10,-4
O=C1Nc2ccccc2C(O)(C(=O)NCc2ccc3c(c2)OCO3)N1c1ccc(Cl)c(Cl)c1 (stereo not given),1,96,3,11
COc1cccc(NC(=O)Cn2nnc(C(=O)Nc3ccccc3)c2N)c1,-3,107,-2,28
CCOc1ccc(C(C)=O)cc1COc1ccc(-n2cnnn2)cc1,23,53,/,55*[fluorescence artefact?]
CN(C)c1ccc(CNC23CC4CC(CC(C4)C2)C3)cc1,/,/,-3,/
COc1cc2c3nnc(-c4ccc(F)cc4)c-3cn(Cc3ccc(C)cc3)c2cc1OC,51*[fluorescence artefact?],591*[fluorescence artefact?],0,6
Clc1nc(NCc2cccnc2)nc(N2CCOCC2)n1,44,30,-6,45
Cc1nn2c(c1-c1ccc(Cl)cc1)N=C(c1ccco1)CC2c1ccccc1 (stereo not given),-4,124,-2,-3
O=C(CSc1nnc(-c2ccc(O)cc2)n1Cc1ccco1)c1ccccc1,7,88,-6,13
Cc1c(C(=O)Nc2ccc(-n3cnnn3)cc2)oc2ccccc12,65*[fluorescence artefact?],199,7,76*[fluorescence artefact?]
Cc1n[nH]c(C)c1S(=O)(=O)N(CC(=O)N1CCc2ccccc21)c1ccc(C(C)C)cc1,50*,56,2,54*[fluorescence artefact?]
Cc1ccc(C)c(NC(=S)NC(NC(=O)Cc2cccc3ccccc23)C(Cl)(Cl)Cl)c1 (stereo not given),69*,59,0,68*[fluorescence artefact?]
S=c1[nH]nc(-c2cccnc2)o1,-2,118,3,-13
COc1ccccc1/C=c1\sc2nc(-c3ccccc3OC)nn2c1=O,/,/,-9,/
CCSc1ncnc2c1oc1ccccc12,-3,106,6,-3
SMILES,ERb SRC1 inh,ERa SRC1 pot,EphB4 ephrin blk,ERa SRC1 inh
CCCC(=O)Nc1ccc(-c2nc3cc(C)c(C)cc3o2)cc1,43,168,-3,69*[fluorescence artefact?]
Cc1csc(SCC(=O)c2c(N)n(C)c(=O)n(C)c2=O)n1,-6,89,-2,6
O=C1Nc2ccccc2C12OCC1(CO2)COC2(OC1)C(=O)Nc1ccccc12 (stereo not given),5,93,7,6
CN(C(=O)CN1CCC(NC(=O)C2CCCCC2)CC1)C1CCCCC1,3,211*[fluorescence artefact?],-6,2
Cn1c(CC(=O)Nc2ccc(Cl)c(Cl)c2)nnc1SCC(=O)N1CCN(c2ccccc2)CC1,39,70,-3,72*[fluorescence artefact?]
CSc1cc(-c2ccc(Cl)cc2)n(Cc2ccccc2)c(=O)c1C#N,35,164,6,54*[fluorescence artefact?]
CCOC(=O)c1ccccc1NC(=O)COc1cc(=O)n(CC)c2ccccc12,45,278*[fluorescence artefact?],4,19
Cc1cc(Nc2ccccc2)nc(N2CCOCC2)n1,-10,102,3,-9
COC(=O)c1cc(Br)c(=O)n(-c2cc(C)on2)c1,-3,103,-9,-4
CCOC(=O)N1CCN(c2c(NCCCOC(C)C)c(=O)c2=O)CC1,-13,213*,/,0
CCCc1nc2sc3ccccc3c(=O)c2c(=O)n1Cc1ccco1,64*,69,6,70*[fluorescence artefact?]
